This is an account of results in PubChem BioAssay.

Unmarked numbers belong to inactive results. Activity calls are given as the source filed them.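 Rule for the calls: active = GFP response above 150% of the DMSO level; inconclusive = fewer than 70 events counted for a yeast strain; inactive = the rest.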

The nature of this assay: modulators of CIT2-GFP expression in yeast, confirmation, S. cerevisiae, GFP fusion, cherry picks, mother/daughter gates (AID 2274). The settings on record: S. cerevisiae CIT2-GFP strain, flow cytometry, 3 h; at 10 µM; stronger effect = higher value. A general note: Flow cytometry measures light scatter and fluorescence of single cells or particles in a stream.
As to `O=C1c2ccccc2-c2onc3ccc(Oc4ccccc4)c1c23`, the GFP response, % of DMSO was 95.2%.
As for `CCOc1nnc(C)c2c(C)n(-c3cccc(OC)c3)nc12`, the GFP response, % of DMSO is 108%.
For `O=C(C#Cc1ccccc1)c1cccc([N+](=O)[O-])c1` the value was 105%; for `COC(=O)c1ccc2nc(Nc3nc4c(F)cc(F)cc4s3)sc2c1`, 99.7%.
For `O=C(C#Cc1cccc([N+](=O)[O-])c1)c1ccccc1` the value was 101%; for `COC(=O)n1c(=S)oc2cc(Cl)ccc21`, 121%; for `O=C(/C=C/c1ccc(Cl)c([N+](=O)[O-])c1)c1cccnc1`, 86%.
For `COCCN1C(=O)/C(=C/c2ccc(N3CCCC3)cc2C)SC1=S` the value was 112%; for `N=c1c(C(=O)NCc2ccco2)cc2c(=O)n3ccccc3nc2n1CCc1ccccc1`, 96.9%; for `COc1cccc2sc(Nc3nc(-c4ccccn4)cs3)nc12`, 96.5%.
As for `Oc1ccc2ccccc2c1/C=N/Nc1nnc(-c2ncc[nH]2)c2ccccc12`, the GFP response, % of DMSO was 162% (active).
Turning to `CN(C)c1ccc(/C=C/C(=O)c2cccc(Br)c2)cc1`, the GFP response, % of DMSO was 98.8%.
To `CN(c1ccccc1)c1ccc(/C=c2\s/c(=C(/C#N)C(=O)C(C)(C)C)n(Cc3ccco3)c2=O)cc1` belongs 231% (active).
To `CS(=O)(=O)N1N=C(c2ccccc2)CC1c1ccc2c(c1)OCO2` (stereo not drawn) belongs 436% (active).
As to `CCOC(=O)N1CCN(C(=O)CCc2ccc(S(=O)(=O)NCCc3ccccc3)cc2)CC1`, the GFP response, % of DMSO was 100%.
To `CC(C)(C)c1ccc(C(=O)CC(Sc2ccc(Cl)cc2)C(=O)O)cc1` (stereo not drawn) belongs 79.7%.
To `Cc1cc(C)c(C(=O)Cn2cnc3cc([N+](=O)[O-])ccc3c2=O)cc1C` belongs 97.2%; to `CC(C)(C)C(=O)/C=c1\s/c(=C\c2ccc(-c3ccc([N+](=O)[O-])cc3)o2)c(=O)n1CC(=O)NC(N)=O`, 99.7%.
